Experimental data: the supplement of paper PMC4723716
± gives the uncertainty stated by the source. In all, about 9,900 compounds were measured (“viability index relative to DMSO control”: median about 1, lowest 2% from about 0.85 on). This is one part of a sample in which the lowest values are shown more often than they occur.

Test system: Plasmodium falciparum NF54 stage V gametocytes
Assay: viability index relative to DMSO control (fraction); higher = less gametocyte killing
Details: 2.5 µM, incubation time: 72 h
In short: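 Viability index is the count of red-stained particles in a well divided by the plate mean of solvent-only wells. Particles of 20–70 µm2 were counted in one imaged field per well after one to two hours with 3 µl of 2.5 µM MitoTracker Red CMXRos and 0.13% saponin. Before staining, P. falciparum NF54 stage V gametocytes in serum-free medium (0.75% gametocytemia, 1.25% hematocrit, 10 µl, 1,536-well plates) were kept with compound at 2.5 µM for 72 hr at 37°C under low oxygen.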

[1] = library set: Broad Institute DOS

| Compound | viability index [1] | viability index (library set: Broad Institute Blood Stage) |
| --- | --- | --- |
| N#C[C@H]1[C@H](c2ccc(C#Cc3cccc(F)c3)cc2)[C@@H](CO)N1C(=O)C1CCOCC1 | 1.12 ± 0.025 |  |
| CN(C)C(=O)C[C@@H]1C=C[C@H](NC(=O)c2ccc(F)cc2)[C@@H](CO)O1 | 1.11 ± 0.097 |  |
| O=C(CN1CCOCC1)N[C@H]1CC[C@H](CCn2cc(C3CC3)nn2)O[C@@H]1CO | 1.16 ± 0.021 |  |
| Cc1ccc(OC(=O)N(C)C[C@@H]2OCc3ccccc3-c3ccccc3C(=O)N([C@H](C)CO)C[C@H]2C)cc1 | 0.834 ± 0.091 |  |
| O=C(Nc1ccccc1F)N1CCCCN2[C@H](CO)[C@@H](c3ccc(/C=C/c4ccccc4)cc3)[C@@H]2C1 | 0.961 ± 0.019 |  |
| COc1ccccc1C#Cc1ccc([C@@H]2[C@@H](C#N)N(C(=O)C3CCC3)[C@H]2CO)cc1 | 1.03 ± 0.022 |  |
| CCCC(=O)N1C[C@]2(CN(Cc3nccs3)C2)c2c([nH]c3cc(OC)ccc23)[C@@H]1CO | 1 ± 0.024 |  |
| O=C(Nc1ccc2c(c1)[C@@H]1C[C@H](CC(=O)N3CCc4ccccc4C3)O[C@@H](CO)[C@@H]1O2)c1ccc2c(c1)OCO2 | 0.991 ± 0.038 |  |
| C[C@@H]1CCCCO[C@@H](CN(C)C(=O)C2CCCCC2)[C@@H](C)CN([C@@H](C)CO)C(=O)c2cc(NS(=O)(=O)c3ccccc3)ccc2O1 | 1.08 ± 0.023 |  |
| COc1ccc(C(=O)Nc2ccc3c(c2)C(=O)N(C)[C@H]2CC[C@H](CC(=O)NCC4CC4)O[C@H]2CO3)cc1 | 0.823 ± 0.15 |  |
| COc1ccc(C#Cc2cccc(-c3nc(C(=O)Nc4ccc(-c5ccccc5)cc4)cc4c3[C@@H](CCO)N(S(=O)C(C)(C)C)C4)c2)cc1OC (some centres undefined) | 1.016 ± 0.0075 |  |
| CO[C@H]1CN(C)C(=O)c2cc(NC(=O)c3ccc(F)cc3)ccc2OC[C@@H](C)N(C(=O)CC2CC2)C[C@H]1C | 1.099 ± 0.004 |  |
| C[C@H](CO)N1C[C@H](C)[C@@H](CN(C)C(=O)Nc2ccc3c(c2)OCO3)Oc2c(NC(=O)c3nc4ccccc4s3)cccc2C1=O | 1.01 ± 0.041 |  |
| O=C(Nc1cccc(F)c1)N1CCCCN2[C@H](CO)[C@@H](c3ccc(C#Cc4cccnc4)cc3)[C@@H]2C1 | 1.07 ± 0.078 |  |
| C[C@@H]1C/C=C/C[C@@H](c2cccc(Cl)c2)NC(=O)[C@@H](Cc2ccccc2)N(C)C(=O)c2ccccc2O1.C[C@@H]1C/C=C\C[C@@H](c2cccc(Cl)c2)NC(=O)[C@@H](Cc2ccccc2)N(C)C(=O)c2ccccc2O1 | 0.812 ± 0.044 |  |
| CCCN(C)C[C@@H]1Oc2cc(/C=C/c3ccccc3)ccc2S(=O)(=O)N([C@@H](C)CO)C[C@H]1C | 1.102 ± 0.0059 |  |
| C/C=C/c1ccc([C@H]2[C@@H](CO)N(c3nc(CC)cs3)[C@H]2C#N)cc1 | 1.09 ± 0.035 |  |
| COc1cccc(-c2ccc([C@@H]3[C@@H]4CN(S(=O)(=O)Cc5ccccc5)C[C@H]3N4)cc2)c1 | 0.808 ± 0.031 |  |
| Cc1ccc(S(=O)(=O)N(C)C[C@@H]2Oc3cc(C#CC4CCCC4)ccc3S(=O)(=O)N([C@H](C)CO)C[C@@H]2C)cc1 | 0.943 ± 0.17 |  |
| C[C@H](CO)N1C[C@H](C)[C@@H](CN(C)CC2CC2)OCCCC[C@H](C)Oc2ccc(NC(=O)c3ccccc3)cc2C1=O | 1.07 ± 0.02 |  |
| CC(C)(C)[S@](=O)N1Cc2cc(C(=O)NCc3ccccn3)nc(-c3cccc(-c4ccccc4F)c3)c2[C@@H]1CCO | 0.955 ± 0.08 |  |
| COc1cccc(S(=O)(=O)N2CCCCN3[C@H](CO)[C@H](c4ccc(C#CCC(C)C)cc4)[C@H]3C2)c1 | 0.6428 ± 0.0032 |  |
| COc1ccc2c3c([nH]c2c1)[C@H](CO)N(C[C@]31CCN(CC1)C(=O)Nc1ccc(F)cc1F)C(C)=O | 0.748 ± 0.035 |  |

| Compound | viability index [1] | viability index (library set: Broad Institute Blood Stage) |
| --- | --- | --- |
| C/C=C/c1ccc([C@@H]2[C@@H]3CN(S(=O)(=O)c4ccccc4F)C[C@H]2N3)cc1 | 0.904 ± 0.016 |  |
| OC[C@@H]1[C@H](c2ccc(-c3ccc(F)cc3)cc2)[C@@H](CNC2CCCC2)N1CCC(F)(F)F | 0.557 ± 0.096 |  |
| COc1cccc(S(=O)(=O)N(C)C[C@H]2OCc3ccccc3-c3c(n(C)c4ccccc34)C(=O)N([C@@H](C)CO)C[C@@H]2C)c1 | 0.956 ± 0.013 |  |
| Cc1ccc(S(=O)(=O)Nc2ccc3c(c2)C(=O)N([C@H](C)CO)C[C@H](C)[C@H](CN(C)S(=O)(=O)c2cccs2)OCCCC[C@H](C)O3)cc1 | 1.07 ± 0.14 |  |
| C[C@@H]1CN([C@@H](C)CO)C(=O)c2c(c3ccccc3n2C)-c2ccccc2CO[C@@H]1CN(C)S(=O)(=O)c1ccc([N+](=O)[O-])cc1 | 0.998 ± 0.098 |  |
| C[C@H](CO)N1C[C@H](C)[C@H](CN(C)S(=O)(=O)c2ccc([N+](=O)[O-])cc2)OCc2ccccc2-c2c(n(C)c3ccccc23)C1=O | 0.969 ± 0.015 |  |
| O=C(N[C@@H]1CC[C@H](CC(=O)N2CCOCC2)O[C@H]1CO)c1cccc(F)c1 | 1.07 ± 0.062 |  |
| CNC[C@H]1Oc2ccc(NS(=O)(=O)c3ccc(OC)cc3)cc2C(=O)N([C@H](C)CO)C[C@H]1C | 1.01 ± 0.079 |  |
| CCCC(=O)Nc1ccc2c(c1)OC[C@H](C)N(CC1CCOCC1)C[C@@H](C)[C@H](OC)CN(C)C2=O | 1.02 ± 0.039 |  |
| COc1ccc(S(=O)(=O)Nc2ccc3c(c2)C(=O)N([C@@H](C)CO)C[C@@H](C)[C@@H](CN(C)Cc2ccc(C(F)(F)F)cc2)OCCCC[C@H](C)O3)cc1 | 0.994 ± 0.023 |  |
| N#C[C@H]1[C@H](c2ccc(-c3cncnc3)cc2)[C@@H](CO)N1C(=O)Cc1ccccc1 | 1.06 ± 0.1 |  |
| O=C(C[C@@H]1CC[C@H](NC(=O)C2CC2)[C@H](CO)O1)Nc1ccccc1 | 0.916 ± 0.036 |  |
| C[C@H](CO)N1C[C@H](C)[C@@H](CN(C)Cc2ccc3cccnc3c2)OCc2cnnn2CCCC1=O | 1.07 ± 0.014 |  |
| COC(=O)C[C@H]1CC[C@@H]2[C@H](COc3ccc(NC(=O)Nc4cccc(C#N)c4)cc3C(=O)N2C)O1 | 1.1 ± 0.091 |  |
| COc1ccc2c3c([C@H](CO)N(C[C@]33CN(C3)C(=O)CC3CC3)C(=O)C3CCCC3)n(C)c2c1 | 0.897 ± 0.036 |  |
| N#C[C@H]1[C@@H](c2ccc(-c3cccc(F)c3)cc2)[C@H](CO)N1C(=O)NC1CCCC1 | 1.055 ± 0.0015 |  |
| C[C@H](CO)N1C[C@H](C)[C@H](CN(C)C(=O)Nc2ccccc2C(F)(F)F)OCc2cnnn2CCCC1=O | 1.03 ± 0.014 |  |
| CC(C)NC(=O)Nc1ccc2c(c1)C(=O)N(C)[C@@H]1CC[C@H](CC(=O)NCc3ccc(F)cc3)O[C@@H]1CO2 | 1.11 ± 0.047 |  |
| COc1cccc(CN2CCCCN3[C@H](CO)[C@@H](c4ccc(C#Cc5cccnc5)cc4)[C@@H]3C2)c1 |  | 0.841 ± 0.06 |
| CCC(=O)N1C[C@]2(CCN(CC2)C(=O)Nc2ccccc2F)c2c([nH]c3cc(OC)ccc23)[C@H]1CO | 0.9987 ± 0.0051 |  |
| COc1ccc2c3c([C@@H](CO)N(Cc4nccs4)C[C@]33CCN(CC4CCCC4)CC3)n(C)c2c1 | 0.848 ± 0.029 |  |
| COC(=O)C[C@@H]1CC[C@@H]2[C@@H](COc3ccc(NC(=O)c4ccc(C(F)(F)F)cc4)cc3C(=O)N2C)O1 | 1.13 ± 0.065 |  |
| C[C@@H]1CN([C@@H](C)CO)C(=O)c2cc(NC(=O)C3CCCCC3)ccc2O[C@@H](C)CCCCO[C@H]1CN(C)C(=O)CCC(F)(F)F | 1.07 ± 0.071 |  |

| Compound | viability index [1] | viability index (library set: Broad Institute Blood Stage) |
| --- | --- | --- |
| Cc1noc(C)c1S(=O)(=O)N(C)C[C@@H]1Oc2c(NC(=O)c3ccc(-c4nccs4)cc3)cccc2C(=O)N([C@@H](C)CO)C[C@@H]1C | 0.955 ± 0.036 |  |
| CNC(=O)C[C@@H]1CC[C@@H]2[C@@H](COc3ccc(NC(=O)c4ccccc4F)cc3C(=O)N2C)O1 | 1.13 ± 0.083 |  |
| COc1cccc(C#Cc2ccc([C@H]3[C@@H](CO)N4C(=O)CN(C(=O)Cc5cccnc5)C[C@H]34)cc2)c1 | 0.804 ± 0.11 |  |
| C[C@H](NC(=O)C[C@@H]1C=C[C@H](NS(=O)(=O)c2cccc(F)c2)[C@H](CO)O1)c1ccccc1 | 1.08 ± 0.11 |  |
| O=C(C[C@H]1C[C@H]2c3cc(NC(=O)C4CCOCC4)ccc3O[C@H]2[C@H](CO)O1)NCc1cccnc1 | 1.086 ± 0.0019 |  |
| O=C(Nc1ccccc1)N1CC(=O)N2[C@H](CO)[C@@H](c3ccc(C#CC4CCCCC4)cc3)[C@@H]2C1 | 1.04 ± 0.086 |  |
| C/C=C/c1cccc(-c2nc(C(=O)Nc3nccs3)cc3c2[C@@H](CCO)N(C(=O)NC(C)C)C3)c1 | 0.867 ± 0.035 |  |
| CN1C(=O)c2cc(NC(=O)C3CCOCC3)ccc2OC[C@@H]2O[C@H](CC(=O)NCc3ccccc3F)CC[C@H]21 | 1.04 ± 0.032 |  |
| OC[C@@H]1[C@H](c2ccc(-c3cccnc3)cc2)[C@H]2CN(Cc3ccccn3)CCCCN12 | 0.979 ± 0.024 |  |
| Cc1ccc(S(=O)(=O)N2CC[C@H]3[C@H](CO)Nc4ccc(-c5cccc(C(=O)N(C)C)c5)cc4[C@H]32)cc1 | 0.7 ± 0.018 |  |
| COCC(=O)N1C[C@@]2(C1)CN(Cc1ccc3OCOc3c1)[C@H](CO)c1c2c2ccc(OC)cc2n1C | 0.938 ± 0.068 |  |
| N#C[C@@H]1[C@H](c2ccccc2C2=CCCCC2)[C@H](CO)N1C(=O)CN1CCOCC1 | 1.17 ± 0.13 |  |
| O=C(Nc1cccc(F)c1)N1CCCCN2[C@@H](CO)[C@@H](c3ccc(C#Cc4cccnc4)cc3)[C@@H]2C1 | 0.979 ± 0.089 |  |
| N#C[C@H]1[C@@H](c2ccc(-c3cccnc3)cc2)[C@@H](CO)N1C(=O)C1CCOCC1 | 1.07 ± 0.031 |  |
| COc1ccc2c3c([C@@H](CO)N(C[C@]33CCN(CC3)C(=O)c3ccccc3)C(=O)c3ccccc3)n(C)c2c1 | 0.761 ± 0.011 |  |
| O=C(Nc1cccc(F)c1)N1CCCCN2[C@H](CO)[C@H](c3ccc(C#Cc4cccnc4)cc3)[C@@H]2C1 | 1.05 ± 0.024 |  |
| O=S(=O)(c1ccccc1)N1CCCCN2[C@H](C1)[C@@H](c1ccc(C#CC3CCCC3)cc1)[C@@H]2CO | 0.907 ± 0.07 |  |
| CN(C)C(=O)[C@@H]1[C@@H](CO)[C@@H]2Cn3c(ccc(C4=CCCC4)c3=O)[C@H]1N2S(=O)(=O)c1cn(C)cn1 | 0.984 ± 0.045 |  |
| C[C@@H]1CN([C@H](C)CO)C(=O)c2ccccc2-c2ccccc2CO[C@@H]1CN(C)Cc1ccc(Oc2ccccc2)cc1 | 1.028 ± 0.0055 |  |
| COc1ccccc1C#Cc1ccc([C@H]2[C@H](C#N)N(C(=O)C3CCC3)[C@H]2CO)cc1 | 1.02 ± 0.025 |  |
| CC(C)CC#Cc1ccc([C@H]2[C@H](CO)N3CCCCN(C(=O)Nc4ccccc4)C[C@@H]23)cc1 | 0.935 ± 0.034 |  |
| CN1CCN(C(=O)C[C@H]2CC[C@@H]3[C@H](COC[C@H](O)CN3Cc3cccc(-c4ccncc4)c3)O2)CC1 | 1.08 ± 0.028 |  |
